# A selection: hits, their analogues and other compounds. The true share with any hit is near 1.1%.
# NCOA1 inh: inhibits human SRC1 coactivator. inhibition, % at 3.6 µM. Q15788. AID 588354. actives 0.12% (n = 360,000). HEK293 GAL4-SRC1 luciferase reporter, luminescence;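 active means inhibition above the campaign mean plus 3 SD, with each screening campaign given its own cutoff, cut at about 60% in these data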;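 further: 0% = DMSO treated cells and 100% = gossypol at 36 µM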
# NCOA3 inh: human NCOA3 inhibition | Q9Y6Q9 | HEK293 GAL4-SRC3 luciferase reporter, luminescence | inhibition, % at 3.6 µM | actives 0.17% (n = 360,000) | AID 588352;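 active means inhibition above a per-campaign cutoff, the mean of all compounds plus 3 SD, cut at about 60% in these data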;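 further: 0% = DMSO-treated cells and 100% = gossypol-treated cells at 36 µM; higher means less SRC3-driven luciferase light from the GAL4 reporter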
# LRH-1 inv ag: NR5A2 inverse agonism in reporter assay | O00482 | HEK293T StAR-luciferase reporter, LRH-1 transfected, 24 h | inhibition, % at 3.6 µM | actives 0.13% (n = 360,000) | AID 602396;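 active means inhibition above the mean inhibition of all tested compounds plus 3 SD, cut at about 73% in these data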;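 further: 0% = DMSO wells and 100% = reporter-only cells lacking LRH-1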
# Shn3 3UTR inh: Schnurri-3 reporter inhibition in Clone20 osteoblasts; Clone20 osteoblast Shn3 3'UTR firefly luciferase, 24 h; inhibition, % at 12.5 µM; actives 0.52% (n = 360,000); AID 588674;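 active means mean inhibition of at least 75% with every replicate also reaching 75%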;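 further: 0% = median of neutral control wells and 100% = pilot-screen positive control compound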
# SRC2 inh: inhibits human steroid receptor coactivator 2 | actives 0.17% (n = 370,000) | inhibition, % at 9 µM | HEK293 GAL4-SRC2 luciferase reporter, luminescence | Q15596;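 active means inhibition above the mean inhibition of all tested compounds plus 3 SD, set per campaign, cut at about 52% in these data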;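 further: 0% = DMSO treated cells and 100% = cells given Gossypol at 36 µM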
# Gli-Sufu block: blocks Gli-Sufu signaling in a luciferase reporter; inhibition, % at 5 µM; Sufu-KO-LIGHT fibroblasts, Gli luciferase reporter luminescence; actives 0.74% (n = 340,000); AID 588413;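 active means inhibition above about 55%, limit read from the data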;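 further: 0% = DMSO-treated cells and 100% = wells with medium but no cells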
# Gli antag conf: confirmation of Gli-SUFU pathway antagonists | inhibition, % at 5 µM | actives 40% (n = 2,500) | Sufu-KO-LIGHT cells, Gli luciferase reporter, luminescence | AID 602428 | shares compounds with Gli-Sufu block;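 active means mean inhibition at 5 µM reaching about 45%, limit read from the data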;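 further: plate controls were DMSO-treated cells for no effect and wells lacking cells for full effect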
# SufuKO cytotox: cytotoxic in Gli-SUFU antagonist counter-screen; shares compounds with Gli-Sufu block; Sufu-KO-LIGHT cells cytotoxicity, ATP luminescence; cytotoxicity, % at 5 µM; actives 32% (n = 2,500); AID 651994;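 active means mean cytotoxicity at 5 µM above about 25%, limit read from the data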;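 further: cells exposed to compound overnight for roughly 16 to 18 hours; plate controls were DMSO wells with cells for no effect and medium without cells for full effect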
# Wnt3a cs: inhibits Wnt3a reporter, counter-screen for Gli-SUFU antagonists | Wnt-LIGHT cells, Wnt3a-driven luciferase reporter, luminescence | actives 20% (n = 2,500) | shares compounds with Gli-Sufu block | AID 651995 | inhibition, % at 6.25 µM;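 active means mean inhibition above about 25%, limit read from the data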
# The depositor's hits bear a star; ? = inconclusive; . = no result given.
SMILES,NCOA1 inh,NCOA3 inh,LRH-1 inv ag,Shn3 3UTR inh,SRC2 inh,Gli-Sufu block,Gli antag conf,SufuKO cytotox,Wnt3a cs
CCn1ccc(=N)cc1,-7.5,-16.5,2.5,9.2,-4.9,3.1,.,.,.
COc1cc(OC)c(OC)cc1CNC(=O)c1cccc(S(=O)(=O)N2CCc3ccccc3C2)c1,21.4,16.5,12.6,?,23.1,65.8*,63.6*,35.5*,25.4*
CC(C)C[C@H]1COc2cc(Br)ccc2S(=O)(=O)N1Cc1cn(Cc2ccco2)nn1,.,.,.,.,-13.2,.,.,.,.
COc1ccc(OC)c(Nc2c3ccccc3nc3ccccc23)c1,6.0,-6.8,12.8,77.3,5.1,29.6,.,.,.
CC(=O)NC(c1ccc(C(C)C)cc1)c1ccc2cccnc2c1O (stereo unspecified),68.4*,81.5*,89.7*,92.0*,35.4,90.0*,83.0*,50.0*,73.5*
CCN(Cc1ccncc1)C(=O)c1cccc(S(=O)(=O)N2CCCCC2)c1,-4.8,3.0,-13.6,-3.2,8.0,94.6*,19.8,11.2,-16.8
Cc1ccc(O)c(NC(=O)C2=CC(c3cccs3)=NS(=O)(=O)N2C)c1,-7.2,-2.7,8.0,1.0,4.1,93.9*,15.7,-3.5,2.8
CCN1CCCCC(NC(=O)c2ccc(C)cc2)C1=O (stereo unspecified),.,.,.,.,-17.2,.,.,.,.
Cc1nn(C)cc1NC(=O)C[C@H]1CC[C@H]2[C@@H](COc3ccc(NC(=O)Nc4ccccc4)cc3C(=O)N2C)O1,.,.,.,.,-16.5,.,.,.,.
COC(=O)[C@H]1C[C@@]2(N3CCCC3)c3ccccc3N[C@H]2N1S(C)(=O)=O,.,.,.,.,-15.6,.,.,.,.
CCOC(=O)[C@@]12CN(C(=O)OC(C)(C)C)CC=C1N(Cc1ccc(OC)cc1)C(=O)[C@H]2CC(=O)N1CCCCC1,.,.,.,.,9.6,.,.,.,.
O=S1(=O)c2ccc(N3CCCC3)cc2Oc2ccccc2CN1Cc1cn(Cc2cccc(C(F)(F)F)c2)nn1,.,.,.,.,21.6,.,.,.,.
COC(=O)c1ccc(OCc2cc(=O)n3ccsc3n2)cc1,13.2,5.0,19.0,-9.4,-74.0,79.9*,18.1,9.5,2.1
CCCCNC(=O)C1(C(=O)c2ccc(OC)cc2)CC(c2ccccc2C(F)(F)F)=NO1 (stereo unspecified),.,.,.,.,3.2,.,.,.,.
CCN(CC)S(=O)(=O)c1ccc(C)c(NC(=S)N2CCN(Cc3ccc4c(c3)OCO4)CC2)c1,8.4,-2.3,7.3,79.5,24.3,64.0*,42.6,23.5,7.0
O=C(c1ccc(=O)[nH]c1)N1CCN(S(=O)(=O)c2ccccc2)CC1,1.9,10.6,-7.2,-13.3,7.2,1.8,.,.,.
COc1ccccc1OC(C)C(=O)Nc1ccccc1C(=O)NCc1cccnc1 (stereo unspecified),16.5,-14.7,-19.4,66.5,-13.3,56.0*,19.9,11.3,-28.7
Cc1cc(C)c[n+](C(C)C(=O)c2ccc(-c3ccccc3)cc2)c1 (stereo unspecified),17.4,40.2,48.7,32.8,-4.8,79.9*,78.9*,23.5,-0.2
O=C(COC(=O)c1ccc[nH]c1=O)Nc1ccc(S(=O)(=O)N2CCCC2)cc1,-16.2,1.0,6.5,-0.9,5.2,5.9,.,.,.
Cc1ccc2nc(-c3ccc(NC(=O)CSc4nnc(-c5cccc(Cl)c5)n4Cc4ccco4)cc3)sc2c1,.,.,.,.,-79.7,.,.,.,.
CN(Cc1ccccc1)S(=O)(=O)c1cccc(C(=O)OCc2ccc(Oc3ccccc3)cc2)c1,.,.,.,.,-10.4,.,.,.,.
O=C(NN=Cc1ccc(-c2ccccc2)cc1)c1cc(-c2ccc(Cl)cc2)n[nH]1,.,.,.,.,-14.4,.,.,.,.
CCCCCn1c(CN2CCN(c3cc(Cl)ccc3C)CC2)nc2c1c(=O)[nH]c(=O)n2C,10.6,7.1,13.7,-7.5,2.5,53.9,26.3,22.9,-29.1
Cc1nc2sc(C(=O)NCc3ccc4c(c3)OCO4)c(N)c2c(C)c1Cl,.,.,.,.,-9.9,.,.,.,.
O=C(CC(c1ccccc1)c1cc(Br)ccc1O)NCCCN1CCOCC1 (stereo unspecified),1.8,-20.6,3.3,11.9,19.4,52.1,19.3,3.3,-29.6
SMILES,NCOA1 inh,NCOA3 inh,LRH-1 inv ag,Shn3 3UTR inh,SRC2 inh,Gli-Sufu block,Gli antag conf,SufuKO cytotox,Wnt3a cs
CC1(C)CC2CC(C)(CN2c2ncnc3ccccc23)C1 (stereo unspecified),13.8,31.1,11.7,65.4,18.1,53.4,39.6,3.6,20.9
Cc1ccc(C)c(Oc2cc(NC(=O)CCCn3nc(C)c([N+](=O)[O-])c3C)cc([N+](=O)[O-])c2)c1,6.1,18.7,1.9,74.3,-3.8,50.2,17.1,12.4,-20.1
COc1ccc(CNc2ncnc3c2[nH]c2ccccc23)cc1,5.4,15.2,7.9,89.2*,2.3,53.1,64.0*,15.7,23.9
O=C1CCCC2=C1C(c1cccs1)Nc1ccccc1N2 (stereo unspecified),-6.0,19.8,9.8,-4.1,-24.0,-3.3,.,.,.
CCOC(=O)C1(CCc2ccccc2)CCN(Cc2cc(OC)c(OC)cc2OC)CC1,-10.4,-4.5,15.6,36.6,32.3,60.2*,18.4,14.8,-42.6
COc1ccc(C(CNC(=O)c2cc(S(=O)(=O)N3CCN(c4ccccc4)CC3)ccc2Cl)N(C)C)cc1 (stereo unspecified),-23.9,25.7,-11.3,48.9,-18.5,68.3*,21.5,13.0,-43.3
Cc1ccc2c(c1)nnn2C1CCN(S(=O)(=O)c2ccc(C(=O)N3C(C)CCCC3C)cc2)CC1 (stereo unspecified),19.2,28.0,9.4,84.4,26.7,67.0*,69.5*,29.6*,18.4
CCC(=O)NC(c1ccc(OC)cc1)c1cc(Cl)c2cccnc2c1O (stereo unspecified),-23.0,23.4,1.3,60.4,-36.0,44.1,.,.,.
CCCn1c(N2CCN(C(=O)NCc3ccccc3)CC2)nc2ccccc21,1.5,20.5,-16.8,17.1,-5.9,56.6*,33.7,19.6,-89.8
CC(C)(C)OC(=O)n1cc(-c2ccccc2)c2c(-c3ccccc3)c(O)ccc21,.,.,.,.,10.3,.,.,.,.
Clc1ccccc1-c1nn2c(-c3cc(-c4ccccc4)n[nH]3)nnc2s1,.,.,.,.,-12.5,.,.,.,.
CS(=O)(=O)c1ccc(C(=O)OCC(=O)NC(=O)C2COc3ccccc3O2)cc1[N+](=O)[O-] (stereo unspecified),-10.4,13.8,2.6,-41.5,-9.5,3.9,.,.,.
CCN(CC)C(=O)CC[C@H]1CC[C@]2(CCCN(Cc3cccnc3)C2)O1,.,.,.,.,7.6,.,.,.,.
Cc1nc(N)nc(Nc2ccc(C#N)cc2)c1Br,-0.5,13.1,-12.2,13.0,-28.6,55.5*,32.4,19.7,-2.3
CCOC(=O)N1CCN(C(=O)C2CCN(S(=O)(=O)N3CCCC3)CC2)CC1,-22.5,-5.4,6.2,-9.7,-5.5,56.2*,19.8,4.7,10.7
CSc1cccc(NS(=O)(=O)c2ccc3c(c2)CCN3C(C)=O)c1,19.1,22.7,9.0,88.8*,23.7,71.0*,60.1*,29.5*,27.1*

# High-throughput results as filed in PubChem.
